This note sets out measurements from PubChem BioAssay (Tox21).

A short description of test [1]: qHTS assay for small molecules that induce genotoxicity in human embryonic kidney cells expressing luciferase-tagged ATAD5 (AID 651632). Note: nearly all actives have a fitted effect of over 15% in size. The gist of the method:
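Increased luciferase signal from ATAD5-tagged reporter cells indicates DNA-damage-driven ATAD5 induction. HEK293T cells are treated for 16 hr at 37C before detection with Amplite.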
For orientation: In qHTS, concentration-response curves come from the screen itself.

Test [2] can be described thus: qHTS assay for small molecule agonists of the p53 signaling pathway - cell viability (AID 651633; calls by dose curve;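 note: p53RE-bla HCT reporter cells with a stable beta-lactamase p53 reporter; nearly all actives have a fitted effect of over 30% in size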). The gist of the method:
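p53RE-bla cells were treated with compound for 16 hours at 37 C. Cytotoxicity was then measured as CellTiter-Glo luminescence after 30 min at room temperature.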

A short description of test [3]: qHTS assay for small molecules that induce genotoxicity in human embryonic kidney cells expressing luciferase-tagged ATAD5 - cell viability (AID 651634; calls by dose curve; note: nearly all actives have a fitted effect of over 25% in size). The gist of the method:
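Cytotoxicity counterscreen in HEK293T cells bearing an ATAD5-luciferase reporter: live-cell protease activity measured by CellTiter-Fluor fluorescence after 15.5 hr compound exposure.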

The nature of test [4]: qHTS assay for small molecule disruptors of the mitochondrial membrane potential - cell viability (AID 720634; calls by dose curve;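 note: human HepG2 liver cancer cells; nearly all actives have a fitted effect of over 20% in size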). The gist of the method: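 After overnight attachment at 37 C, HepG2 cells received compound or DMSO vehicle for 1 hr. Viability is then taken from ATP-driven luminescence following a 30 min room-temperature CellTiter-Glo step.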
Test [5] can be described thus: qHTS assay to test for compound auto fluorescence at 590 nm (red) in HepG2 cells (AID 720674). The method, boiled down:
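Fluorescence at 590 nm emission following 540 nm excitation was recorded from HepG2 wells one hour after compound transfer, with DMSO-only wells as vehicle and Rose Bengal sodium equivalency as the scale.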

Test [6] in a line: qHTS assay to test for compound auto fluorescence at 535 nm (green) in HepG2 cells (AID 720675).
Test [7] is described as follows: qHTS assay to test for compound auto fluorescence at 590 nm (red) in HEK293 cells (AID 720679). The gist of the method: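 HEK293 cells (2,000/well, medium with 10% dialyzed FBS) attached for 4-5 hr at 37C, received 23 nL compound and were incubated overnight at 37C, 5% CO2. Red fluorescence was then read at 540/590nm Ex/Em, referenced to Rose Bengal sodium.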
Test [8] is described as follows: qHTS assay to test for compound auto fluorescence at 535 nm (green) in HEK293 cells (AID 720680).
Test [9] can be described thus: qHTS assay to test for compound auto fluorescence at 460 nm (blue) in HEK293 cell free culture (AID 720681). The gist of the method:
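Compounds were added to cell-free DMEM with 10% FBS and fluorescence read directly. The blue channel used 405 nm excitation and 460 nm emission, with triamterene as the reference fluorophore.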

A short description of test [10]: qHTS assay to test for compound auto fluorescence at 590 nm (red) in HEK293 cell free culture (AID 720683). The method, boiled down: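 Cell-free wells of DMEM with 10% FBS received compound, and intrinsic fluorescence was read at excitation/emission 540/590 nm. Values expressed as equivalence to Rose Bengal sodium.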
Test [11] in a line: qHTS assay to test for compound auto fluorescence at 590 nm (red) in HepG2 cell free culture (AID 720684). The gist of the method: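 Compounds are added to culture medium (MEM, 10% FBS) lacking cells, then fluorescence is read at excitation 540 nm, emission 590 nm, with Rose Bengal sodium as the equivalency standard.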
A short description of test [12]: qHTS assay to test for compound auto fluorescence at 460 nm (blue) in HepG2 cell free culture (AID 720685). The gist of the method:
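Compound (23 nL) or DMSO pinned into cell-free MEM with 10% FBS; blue fluorescence read at 405/460 nm excitation/emission, expressed as auto-fluorescence equivalency to triamterene.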

A short description of test [13]: qHTS assay to test for compound auto fluorescence at 535 nm (green) in HepG2 cell free culture (AID 720686).
A short description of test [14]: qHTS assay to test for compound auto fluorescence at 460 nm (blue) in HepG2 cells (AID 720687). The method, boiled down: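 HepG2 cells in MEM with 10% FBS, attached overnight at 37 C, were exposed to compound or DMSO for 1 hr at 37 C, 5% CO2. Blue fluorescence was read at 405/460 nm, with triamterene as reference fluorophore.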
For test [15], the target named is Glucocorticoid receptor (Homo sapiens) (UniProt P04150). As to the kind of experiment: qHTS assay to identify small molecule antagonists of the glucocorticoid receptor (GR) signaling pathway (AID 720692; active = well fitted inhibition curve with a large enough effect in the signal ratio in the repeat runs, not every such curve was filed as active; the % refers to the signal ratio). The method, boiled down: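 Cells plated, rested 4 h at 37 C/5% CO2; compounds in DMSO pin-transferred; dexamethasone added to 5 nM final; 18 h at 37 C; B/G FRET substrate added, 2 h room temperature; fluorescence measured.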

Test [16] can be described thus: qHTS assay to test for compound auto fluorescence at 535 nm (green) in HEK293 cell free culture (AID 720682). The method, boiled down: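 Using fluorescein as calibrant, autofluorescence was quantified at 485/535 nm in cell-free DMEM containing 10% FBS after pintool addition of compound or vehicle.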
The nature of test [17]: qHTS assay to test for compound auto fluorescence at 460 nm (blue) in HEK293 cells (AID 720678). The gist of the method: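 HEK293 cells (2,000 per well, medium with 10% dialyzed FBS) attached for 4-5 hr at 37C, then received compound and stood overnight at 37C, 5% CO2. Blue fluorescence was read at Ex/Em 405/460 nm and expressed relative to triamterene.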
A short description of test [18]: qHTS assay for small molecule disruptors of the mitochondrial membrane potential (AID 720635). Note: potency is the fitted concentration of half-maximal effect. The gist of the method:
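HepG2 cells exposed to compound 1 hr at 37C, then Mito-MPS dye 30 min. Ratio read of aggregate (540/590 nm) versus monomer (490/535 nm) fluorescence.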

For test [19], the target named is Glucocorticoid receptor (Homo sapiens) (UniProt P04150). Kind of test: qHTS assay to identify small molecule agonists of the glucocorticoid receptor (GR) signaling pathway (AID 720691; active = well fitted activation curve with a large enough effect in the signal ratio in the repeat runs, not every such curve was filed as active; the % refers to the signal ratio). Particulars: GR-bla HeLa, beta-lactamase reporter ratio, 18 h; activation: at 62.4 µM (top of the series). The gist of the method:
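Agonist mode in a HeLa line carrying a GRE-controlled beta-lactamase reporter. Compounds act for 18 h at 37 C before a 2 h room-temperature FRET substrate step and fluorescence reading.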

Records with an inconclusive call do not appear. Active and inactive are the calls of the source. Unless noted, calls come from the whole dose curve; as a rule, active = well fitted curve in the direction sought with a large enough effect in the repeat runs; inconclusive = weak or mixed curves; inactive = no such curve, though single readings can be large; an effect the other way counts as inactive or inconclusive.

Chain of Glucocorticoid receptor (Homo sapiens) (P04150 whole entry, looked up): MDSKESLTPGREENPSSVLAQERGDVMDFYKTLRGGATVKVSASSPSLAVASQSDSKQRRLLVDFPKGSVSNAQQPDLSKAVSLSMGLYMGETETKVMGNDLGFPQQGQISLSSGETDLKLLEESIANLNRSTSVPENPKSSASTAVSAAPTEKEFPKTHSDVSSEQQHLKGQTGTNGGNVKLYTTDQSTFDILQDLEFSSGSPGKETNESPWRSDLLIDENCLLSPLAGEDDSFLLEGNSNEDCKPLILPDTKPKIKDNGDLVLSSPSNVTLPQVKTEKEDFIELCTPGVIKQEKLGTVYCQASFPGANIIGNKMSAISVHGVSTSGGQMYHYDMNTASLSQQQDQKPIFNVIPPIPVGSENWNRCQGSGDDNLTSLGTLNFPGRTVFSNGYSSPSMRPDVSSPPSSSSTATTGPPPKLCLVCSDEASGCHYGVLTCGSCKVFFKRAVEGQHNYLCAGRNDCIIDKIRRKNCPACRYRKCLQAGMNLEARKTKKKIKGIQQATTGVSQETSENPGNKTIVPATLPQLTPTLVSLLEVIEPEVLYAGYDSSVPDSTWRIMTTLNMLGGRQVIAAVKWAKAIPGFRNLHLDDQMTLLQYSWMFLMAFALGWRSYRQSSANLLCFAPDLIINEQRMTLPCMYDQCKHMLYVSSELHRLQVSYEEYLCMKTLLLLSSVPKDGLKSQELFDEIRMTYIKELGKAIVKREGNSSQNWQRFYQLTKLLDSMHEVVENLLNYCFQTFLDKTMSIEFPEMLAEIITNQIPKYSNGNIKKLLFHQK

Regarding `CCC1(CC)C(=O)N=C(O)NC1=O`, the Potency entry in test [1], in test [2], in [3], in test [4], in test [6] and in test [9] was “inactive” in each case. Further, the Potency entry in test [12], in [13], in [14] and in test [15] was “inactive” throughout. Moreover, the call in test [5], in test [7], in [8], in test [10] and in [11] was inactive.
Turning to `O=C(NC(=O)c1c(F)cccc1F)Nc1ccc(Oc2ccc(C(F)(F)F)cc2Cl)cc1F`, the Potency entry in test [1], in test [2], in [3], in [6], in test [9] and in [12] was “inactive” throughout. The Potency result in test [13] and in [14] was “inactive” throughout. Besides, the compound was classed as inactive in [5], in [7], in test [8], in test [16], in test [10] and in [11].
Take `Nc1c(Cl)c(Cl)c(Cl)c(Cl)c1Cl`: the Potency entry in [1], in test [2], in [6], in test [17], in test [12] and in [13] was “inactive” in each case. Moreover, the Potency entry in [14] was “inactive”. Also, the outcome in test [5], in test [7], in test [8], in test [16], in test [10] and in test [11] was inactive.
Consider `C#CCC1=C(C)C(OC(=O)C2C(C=C(C)C)C2(C)C)CC1=O` (stereo unspecified), for which the Potency entry in test [1], in test [3], in test [6], in test [17], in test [9] and in test [12] was “inactive” throughout. Moreover, the Potency result in test [13] and in test [14] was “inactive” throughout. In test [18], the Potency is 60.7 µM (active). Also, the compound was called inactive in test [5], in [7], in [8], in [16], in [10] and in test [11].
As for `Cc1c([N+](=O)[O-])c(C)c([N+](=O)[O-])c(C(C)(C)C)c1[N+](=O)[O-]`, the Potency entry in test [1], in test [2], in test [4], in test [6], in test [17] and in [9] was “inactive” throughout. In addition, the Potency entry in [12], in test [13], in test [14], in [19] and in [15] was “inactive” throughout. Moreover, the Potency in test [18] is 15.4 µM (active). In addition, the compound was classed as inactive in test [5], in test [7], in test [8], in test [10] and in test [11].
For the compound `FC(F)C(F)(F)OCC(Cn1cncn1)c1ccc(Cl)cc1Cl` (stereo unspecified), the Potency result in [1], in test [2], in [6], in test [9], in test [12] and in [13] was “inactive” each time. Moreover, the Potency entry in test [14] and in [19] was “inactive” in each case. Also, the Potency in test [18] was 48.3 µM (active). The compound was called inactive in [5], in test [7], in [8], in [16], in [10] and in test [11].
For the compound `CCNc1nc(NC(C)C(C)C)nc(SC)n1` (stereo unspecified), the Potency entry in test [1], in test [3], in [4], in test [6], in test [17] and in test [9] was “inactive” throughout. Moreover, the Potency result in test [12], in [13], in test [14], in [19] and in [15] was “inactive” in each case. In [18], the Potency was 7.7 µM (active). Besides, the call in [5], in test [7], in test [8], in [16] and in [11] was inactive.
